# Screening results deposited in PubChem by several laboratories.
# Mtb betalactam: beta-lactam sensitization of Mtb H37Rv; M. tuberculosis H37Rv growth with meropenem, percent inhibition; inhibition, % at 25 µM; 330,000 tested, 0.27% active; call rule not given here;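 further: growth measured after seven days incubation then overnight dye step; 0% = bacteria only wells and 100% = bacteria with antibiotic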
# GDH-TPI counter-1: counter-screen for M. tuberculosis FBA inhibitors: GDH-TPI coupled enzymes; inhibition, % at 4.8 µM; GDH-TPI coupled enzyme counterscreen, NADH absorbance; 360,000 tested, 1.2% active; in the data active means inhibition above about 30%;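 further: 0% = DMSO wells and 100% = wells lacking the enzyme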
# MazEF act: increases E. coli MazEF RNase cleavage of RNA. P0AE70. FAM/BHQ RNA-DNA oligo cleavage fluorescence, 5 h. activation, % at 20 µM. 350,000 tested, 0.32% active; in the data active means activation above about 50%
# Target sequence (P0AE70 whole entry, looked up): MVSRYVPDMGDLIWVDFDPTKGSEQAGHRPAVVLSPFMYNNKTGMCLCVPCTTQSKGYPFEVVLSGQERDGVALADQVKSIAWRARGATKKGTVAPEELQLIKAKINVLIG
# CCHF vOTU inh: CCHFV vOTU protease inhibition. 370,000 tested, 0.55% active. Pep-AMC fluorescence. inhibition, % at 11.5 µM; in the data active means inhibition above about 30%; further: 0% = vehicle wells with enzyme and 100% = no enzyme wells
# Mtb FBA inh: inhibitors of M. tuberculosis fructose-bisphosphate aldolase. P9WQA3. purified M. tuberculosis FBA, fluorescence read-out. inhibition, % at 1 µM. 360,000 tested, 2.3% active. AID 588726;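 further: 0% = vehicle and 100% = reference inhibitor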
# Target sequence (P9WQA3 whole entry, looked up): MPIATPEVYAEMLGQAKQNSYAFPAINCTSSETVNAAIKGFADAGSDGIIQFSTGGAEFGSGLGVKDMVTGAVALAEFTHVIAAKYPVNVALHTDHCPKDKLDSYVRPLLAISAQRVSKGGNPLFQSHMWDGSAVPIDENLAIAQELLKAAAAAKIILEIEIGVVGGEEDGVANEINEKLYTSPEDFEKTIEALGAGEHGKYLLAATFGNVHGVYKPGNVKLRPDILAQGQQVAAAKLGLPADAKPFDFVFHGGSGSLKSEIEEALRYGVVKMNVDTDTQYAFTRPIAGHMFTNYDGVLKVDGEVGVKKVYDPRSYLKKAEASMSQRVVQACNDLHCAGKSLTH
# Mtb FBA confirm: confirmation of M. tuberculosis fructose-bisphosphate aldolase inhibitors; shares compounds with Mtb FBA inh; inhibition, % at 1 µM; 5,600 tested, 78% active; AID 651616; purified M. tuberculosis FBA, fluorescence read-out;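 further: 0% = vehicle wells and 100% = reference inhibitor wells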
# GDH-TPI counter-2: inhibits GDH-TPI coupling enzymes, flagging Mtb FBA hits; inhibition, % at 1 µM; shares compounds with Mtb FBA inh; GDH-TPI coupled enzyme counterscreen, fluorescence; 5,600 tested, 81% active; in the data active means inhibition above about 10%
# Numbers without * were called inactive; . = no result given; + = active, no number. Compounds with a hit are over-represented: about 4% of the library has one in this group of screens. Unless noted, no stated cut-off is given here; in the data, active means inhibition above about 27%; inactive means the rest.
SMILES,Mtb betalactam,GDH-TPI counter-1,MazEF act,CCHF vOTU inh,Mtb FBA inh,Mtb FBA confirm,GDH-TPI counter-2
COc1ccc(O)c(C(=O)CC(=O)c2ccc(F)cc2)c1,94,15,3,-38,81*,79*,52*
CCCCCOC(=O)Cc1c(O)c2ccccc2[nH]c1=O,5,-14,-16,4,13,.,.
c1cc(-c2ccc(N3CCOCC3)cc2)n2cnnc2c1,.,18,.,-82,92*,174*,151*
Cc1c(C)c2ccc(OC(C)C(=O)NCCN3CCOCC3)c(C)c2oc1=O (stereo not given),5,9,10,4,47*,+,+
COc1ccc2[nH]c3c(c2c1)CCN[C@]31C(=O)N(Cc2ccccc2)c2ccccc21,.,.,.,-8,.,.,.
Cc1ccc(-c2nnc3c(C(F)(F)F)nc4ccccc4n23)cc1,-5,-1,3,-5,60*,+,+
COc1ccc(-n2c(SCC(=O)c3ccc4ccccc4c3)nnc2-c2ccccc2)cc1,.,.,.,7,.,.,.
CN(C)CC(=O)N[C@H]1C[C@@H]2O[C@@H](CO)CC[C@@H]2O[C@@H]1CCc1ccc(C2=CCCCC2)cc1,.,.,.,-1,.,.,.
CCOC(=O)CC[C@@]1(C(=O)OCC)C[C@@H](CC(=O)NCc2ccc(OC)c(OC)c2)C(=O)N2CCCC=C21,.,.,.,-6,.,.,.
O=c1nc2ccc(Cl)cn2c2ccc(S(=O)(=O)N3CCCCC3)cc12,0,11,-11,-56,60*,1,5
CN(CCOC(=O)c1cc2ccccc2o1)C1CN(Cc2cn(Cc3ccccc3C(F)(F)F)nn2)S(=O)(=O)C1 (stereo not given),.,.,.,16,.,.,.
COc1ncccc1-c1nnn(-c2ccc(Cl)nc2)n1,-7,17,5,17,27*,+,+
Cc1ccc(C(=O)N(C)[C@H]2C[C@H]3c4[nH]c5c(-c6ccc7c(c6)OCO7)cccc5c4CCN3C[C@H]2[C@H](C)O)cc1,.,.,.,-3,.,.,.
Cc1cccc(NC(=O)OC2CC3CC2[C@H]2CCCCN2C3)c1 (stereo not given in full),.,.,.,-8,.,.,.
COc1ccc2[nH]c3c(NCCCOC(C)C)ncnc3c2c1,-2,2,6,-82,99*,63*,47*
O=C(C1CCCN1S(=O)(=O)c1cccc2ccccc12)N1CCN(c2ccccc2)CC1 (stereo not given),.,.,.,-2,.,.,.
CCOCCNC(=O)c1ccc2c3c(cccc13)CC2,50,1,4,-13,81*,47*,36*
Cc1ccc2[nH]c3c(=O)n(Cc4ccncc4)cnc3c2c1,-14,-2,-4,-11,29*,+,182*
Cn1c2ccc(F)cc2c2ncn(Cc3ccccn3)c(=O)c21,-6,18,-3,-7,27*,47*,41*
Cc1ccc(-n2ccc(=O)c(C(=O)Nc3ccc(S(=O)(=O)Nc4onc(C)c4C)cc3)n2)cc1,64,27,-3,17,-2,.,.
COc1ccc(S(=O)(=O)Nc2ccccc2)cc1,-3,-1,6,-9,0,.,.
COc1ccc(/C=C/c2c(-c3ccc(OC)cc3)oc3cccnc23)cc1,4,12,-24,7,41*,4,-2
COc1ccc(-c2cc(C(=O)N3CCCCCC3)c3ccccc3n2)cc1OC,.,12,5,-4,3,.,.
O=C(Nc1ccncc1)c1cc(S(=O)(=O)N2CCOCC2)ccc1Cl,3,1,-1,-7,97*,+,+
CC(=O)c1ccc(Oc2ccc(C(C)=O)cc2)cc1,4,-2,-1,-1,-4,.,.
SMILES,Mtb betalactam,GDH-TPI counter-1,MazEF act,CCHF vOTU inh,Mtb FBA inh,Mtb FBA confirm,GDH-TPI counter-2
Cc1oc2cc(O)ccc2c(=O)c1Oc1ccc(F)cc1,5,15,0,-120,103*,0,-5
COc1cc(/C=N/NC(=O)C(N)=O)cc(OC)c1O,4,14,0,15,51*,+,+
CCn1c(=O)c(C(=O)CN(C)Cc2ccc(F)cc2)c(N)n(Cc2ccccc2)c1=O,-14,0,10,-7,2,.,.
COc1cccc(/C=N/NC(=O)Cn2cnc3c2c(=O)n(C)c(=O)n3C)c1OC,12,-3,7,-18,30*,2,-2
COC(=O)C1=C(C)N(Cc2cccc(C(F)(F)F)c2)C(=NCC2CC2)NC1c1ccc(F)cc1 (stereo not given),.,.,.,8,.,.,.
Cc1ccccc1C(=O)N[C@H](C(=O)N1CCC[C@H]1C(=O)NC1CCCC1)c1ccccc1,.,.,.,-2,.,.,.
CC(C)N(Cc1cc2ccccc2[nH]c1=O)C(=O)c1cccnc1,-6,-1,-2,-1,3,.,.
COCCCNC(=O)c1c(NC(=O)c2ccco2)n(Cc2ccccc2)c2nc3ccccc3nc12,12,15,-2,-49,45*,47*,37*
COc1ccc2[nH]c(=O)c(-c3nnn(-c4ccccc4)n3)cc2c1,5,9,5,-21,34*,176*,128*
Cc1cc(-c2ccccc2)nc2oc(C(=O)NN)c(N)c12,-2,9,12,-10,39*,55*,44*
COc1cc2ccccc2cc1C(=O)OCC(=O)c1c(N)n(C)c(=O)n(C)c1=O,-4,6,9,-24,28*,178*,142*
CCCCN(C)C(=O)CSc1nnc(-c2cccnc2)n1C1CCCCC1,.,.,.,-5,.,.,.
COc1cc(/C=C/C(=O)Nc2ccncc2)cc(OC)c1OC,10,17,3,-17,38*,74*,66*
COc1ccc(-c2nc(-c3ccccc3)c(-c3cccs3)[nH]2)cc1OC,76,20,-1,-15,49*,3,-6
CCOC(=O)c1sc(NC(=O)CSc2ccccn2)c(C#N)c1C,6,5,-17,-11,2,.,.
CCOC(=O)c1sc(-c2ccc(OC)cc2)cc1NC(C)=O,.,19,6,-52,79*,153*,134*
CCc1ccc(Nc2ncc3c(n2)CC(C)(C)CC3=O)cc1,-3,17,7,-4,35*,+,172*
COCCCn1c(C(=O)NCCN2CCOCC2)cc2c(=O)n3cccc(C)c3nc21,8,7,-3,-90,78*,+,161*
O=C(Nc1ccc2c(c1)OCO2)NC1CCN(S(=O)(=O)c2ccc(F)cc2)CC1,.,.,.,-5,.,.,.
Cc1ccc(/C=N/NC(=O)C(C)NC(=O)c2ccccc2)cc1 (stereo not given),5,6,15,14,7,.,.
COc1cc2oc(=O)c(CC(=O)N3C[C@H]4C[C@@H](C3)c3cccc(=O)n3C4)c(C)c2cc1Cl,.,20,1,-40,45*,35*,28*
Cc1cc(C)c2nc(NCCCNC(=S)NCCCN(C)C)c(C#N)cc2c1,46,1,30,-18,58*,52*,43*
Cc1ccc(S(=O)(=O)N/N=C\c2ccc3c(c2)OCO3)cc1,4,17,-4,2,1,.,.
